This is a sample that favours compounds with a hit; in the whole collection about 18% have one here.
RORgamma inh – inhibitors of mouse ROR gamma transcriptional activity. Drosophila S2 Gal4-RORgamma UAS-luciferase reporter, 20 h. 310,000 compounds, 5.4% hits. Potency, µM (doses to about 53.6 µM), for inactives: at the top dose activity change, negative = inhibition, most hits filed as inhibitors; also: potency is read from the fitted curve at half-maximal effect; nearly all actives have a fitted effect of over 60% in size
Target sequence (P51450 whole entry, looked up, the tested form may be a part): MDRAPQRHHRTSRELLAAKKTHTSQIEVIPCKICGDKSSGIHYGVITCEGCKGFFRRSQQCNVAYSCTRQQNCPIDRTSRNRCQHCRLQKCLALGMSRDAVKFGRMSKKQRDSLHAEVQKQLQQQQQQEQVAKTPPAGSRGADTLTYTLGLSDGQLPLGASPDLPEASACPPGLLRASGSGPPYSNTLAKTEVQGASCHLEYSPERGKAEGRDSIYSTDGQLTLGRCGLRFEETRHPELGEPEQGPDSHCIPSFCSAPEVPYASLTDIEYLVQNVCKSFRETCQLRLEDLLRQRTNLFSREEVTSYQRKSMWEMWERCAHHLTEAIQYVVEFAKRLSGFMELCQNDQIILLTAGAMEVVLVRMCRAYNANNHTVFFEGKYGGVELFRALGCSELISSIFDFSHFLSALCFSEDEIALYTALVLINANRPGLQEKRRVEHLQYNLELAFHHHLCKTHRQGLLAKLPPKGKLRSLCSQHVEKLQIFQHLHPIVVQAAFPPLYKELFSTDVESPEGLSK
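Stably transfected Drosophila Schneider cells are the test system, with ROR gamma fused to Gal4 and luciferase under UAS control; luminescence is read after 20 hr of 700 uM copper sulfate induction at ambient temperature.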
TDP1 cell noCPT – qHTS for Inhibitors of human tyrosyl-DNA phosphodiesterase 1 (TDP1): qHTS in cells in absence of CPT; AID 686978, 2013; DT40 Tdp1-/- hTDP1 cells, no CPT, ATP luminescence, 48 h; Potency, µM (doses to about 46.2 µM), inactives show at the top dose activity change, negative = growth inhibition, usual class: inhibitors; 420,000 compounds, 15% hits; also: potency is read from the fitted curve at half-maximal effect; nearly all actives have a fitted effect of over 55% in size
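DT40 Tdp1-/-;hTDP1 cells, no CPT (DMSO vehicle only), 400 cells/well; compounds pin-transferred; ≥48 hr, 37 °C; CellTiter-Glo 30 min RT dark, luminescence read.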
Gal4-VP16 FLuc – inhibits Gal4-VP16 luciferase reporter, ROR gamma counter-screen | Potency, µM (series often up to 53.6 µM), without a hit: at the top dose activity, negative = inhibition, most hits filed as inhibitors | 310,000 compounds, 3.5% hits | Drosophila S2 Gal4-VP16 UAS-luciferase, luminescence, 20 h;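 also: Gal4-VP16 expression switched on by copper sulfate through the metallothionein promoter; potency is read from the fitted curve at half-maximal effect; nearly all actives have a fitted effect of over 50% in size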
LDHA inh – LDHA (human) enzyme inhibition; 480,000 compounds, 0.15% hits; P00338; purified LDHA, NADH/diaphorase-resazurin fluorescence; active compounds read low; activity change, % (values are at about 110 or 230 µM); AID 1347041; in the data active = activity change below about -30%; inconclusive = mostly about -25% to -30%;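 also: plate controls were DMSO wells for no effect and wells without enzyme for full effect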
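Human LDH5 (2 nM) was incubated with 0.06 mM NADH and 0.2 mM pyruvate for 5 min at room temperature in Tris pH 7.4. Remaining NADH was coupled through diaphorase/resazurin, and resorufin fluorescence was read at 0 and 20 min.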
TDP1 cell CPT – DT40-hTDP1 cell growth loss with CPT; AID 686979; chicken DT40 Tdp1-/-;hTDP1 cells + 20 nM CPT, ATP luminescence, 48 h; 420,000 compounds, 12% hits; Potency, µM (highest dose often 46.2 µM), for inactives: at the top dose activity change, negative = growth inhibition, most hits filed as inhibitors; also: potency is read from the fitted curve at half-maximal effect; nearly all actives have a fitted effect of over 55% in size
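Chicken DT40 Tdp1-/- cells stably complemented with human TDP1 were seeded at 400 cells/well in medium containing 20 nM camptothecin, exposed to pin-transferred compounds, and grown at 37 °C for at least 48 hr. Viability was read as ATP luminescence.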
IL1B secr inh – inflammasome signaling inhibition, IL-1 beta readout; 360,000 compounds, 4.7% hits; THP-1 LPS/ATP IL-1B secretion, AlphaLISA, 16 h; active compounds read low; activity change, % at 57.5 µM; in the data active = activity change below about -50%; inconclusive = mostly about -30% to -49%
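Secreted IL-1B measured by AlphaLISA bead assay after 16 h compound exposure of THP-1 cells; compounds (final up to 57.5 uM) added 1 h before LPS (250 ng/mL) and ATP (1.25 mM) stimulation; lower signal means less secretion.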
* = called active by the depositor; i = inactive; ? = inconclusive; . = no result shown; [ ] = dose if it differs, or a comment. Unless noted, calls follow the shape of the dose curve; as a rule, active = well fitted curve in the direction sought with a large enough effect; inconclusive = small, poorly fitted or top-dose-only effect, or another doubt; inactive = no such curve, though single readings can be large; an effect the other way counts as inactive or inconclusive. Unless noted, % is scaled to controls: 0 for no effect and ±100 for the full control effect.

SMILES	RORgamma inh	TDP1 cell noCPT	Gal4-VP16 FLuc	LDHA inh	TDP1 cell CPT	IL1B secr inh
Cc1ccc(Nc2cc(C)nc(Nc3ccc(NC(=O)CC(C)C)cc3)n2)cc1	.	.	.	0.7	.	.
COC(=O)c1ccc(NC(=O)C2=Cc3ccccc3OC=C2)cc1	.	.	.	9.3	.	.
CCOc1ccccc1C(=O)Nc1ccc(C(=O)c2ccccc2)cc1	?	?	-3.2%	-15.0	23.1µM*	-2.3
O=C(NCC(c1ccccc1)c1c[nH]c2ccccc12)c1ccc[n+]([O-])c1 (stereo unspecified)	.	.	.	2.6	.	.
O=C(Nc1ccc(Cl)cc1)Nc1cccnc1	?	?	15.0%	-34.2*	16.4µM*	-22.0
Nc1nc(-c2ccccc2)nc(-c2ccccc2O)n1	.	?	.	-5.2	?	?
N#Cc1ccc(CSc2nnc(-c3c[nH]c4ccccc34)o2)cc1	.	.	.	-7.7	.	.
Cn1c(=O)c2cc(NC(=O)CCc3ccccc3)ccc2n1-c1ccccc1F	.	13µM*	.	-12.9	11.6µM*	39.8
COC(=O)N/N=C/c1cn(Cc2ccccc2Cl)c2ccccc12	32.0%	20.6µM*	2.2%	-3.9	18.4µM*	-26.8
O=c1[nH]c2cc3c(cc2c(=O)n1CCCc1nc(-c2ccc(C(F)(F)F)cc2)no1)OCO3	.	.	.	3.8	.	.
CC(O)(c1ccccc1)c1nc(-c2ccc(S(C)(=O)=O)cc2)cs1 (stereo unspecified)	.	?	.	-11.6	-20.6%	10.2
CCN(CC)C(=O)[C@H]1CC(CC(=O)NCCC2=CCCCC2)C(=O)N2CCc3c([nH]c4ccccc34)[C@]12C (stereo partly specified)	.	23.1µM*	.	-0.2	23.1µM*	-16.2
Cc1nn(CCC(=O)Nc2ccc(C(C)C)cc2)c(C)c1S(=O)(=O)N1CCC(C)CC1	.	.	.	-2.4	.	.
O=C(Nc1ccccc1)Nc1cccn(Cc2c(F)cccc2Cl)c1=O	?	?	4.0%	3.9	-25.1%	-61.0*
COc1cccc(N2CCN(C(=O)c3cc4c(=O)n(Cc5cccnc5)ccc4nc3C)CC2)c1	.	-23.5%	.	0.6	-11.3%	.
Cc1ccc(-c2cn3nc(N4CCCC(C(=O)Nc5ccc(F)cc5)C4)sc3n2)cc1 (stereo unspecified)	.	18.4µM*	.	-8.2	16.4µM*	.
COc1ccc2c(c1)C1NC(=S)NC(C)(O2)C1C(=O)Nc1ccc(C)cc1C (stereo unspecified)	-20.3%	?	3.8%	-7.8	-3.7%	-56.4*
Cc1ccc(-n2nc3c(=O)n(CC(=O)NCCc4ccc(Cl)cc4)nc(C)c3c2C)cc1	44.2%	?	12.6µM*	-3.3	?	-7.6
COCCNC(=O)CN(Cc1ccc2c(c1)OCO2)C(=O)CCC(=O)Nc1nccs1	-23.8%	18.4µM*	-6.7%	-2.3	18.4µM*	29.6
Fc1ccc(-c2ccc(CNCC3CCNCC3)o2)cc1Cl	.	.	.	9.7	.	.
c1cc(OCc2nc(-c3ccsc3)no2)cc(-n2cnnn2)c1	.	.	.	0.6	.	.
O=C(CN1CCOCC1)Nc1nc(-c2ccc3c(c2)CCN3S(=O)(=O)c2ccccc2)cs1	-30.6%	?	?	-3.3	?	-20.7
Oc1ccc(-c2cc(-c3ccc(O)cc3)nc(-c3ccccc3)n2)cc1	-15.0%	?	-5.5%	-2.4	?	-98.3*
COc1ccc(-c2nn(-c3ccccc3)cc2/C=N/NC(=O)c2ccc3c(c2)OCO3)cc1	2.51µM*	.	-25.8%	.	.	.
Clc1ccc(CSc2nc3ncccc3[nH]2)c(Cl)c1	.	.	.	-0.2	.	.
